Calls of active or inactive are those of the source. Rule for the calls: active = hit-call score of the fitted dose curve at least 0.9, where 1 is the maximum; inactive = score below 0.9.
Columns and labels:
[1] = ATG_CMV_CIS: Attagene CIS-FACTORIAL HepG2 Assay for human CMV (Internal Marker) (AID 2282928); settings: HepG2 CMV promoter reporter, transcription factor profiling; actives raise or lower the signal;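 note: endpoint acts as a background internal control marker rather than a target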
Procedure, shortened: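 Readout: fluorescent reporter cDNA fragments separated by capillary electrophoresis after RT-PCR and HpaI cut. Cells: HepG2 carrying transfected cis-promoter reporter constructs, dosed 24 h. Endpoint serves as background internal-marker control, fit bidirectionally versus DMSO.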

[2] = ATG_DR4_LXR_CIS: Attagene CIS-FACTORIAL HepG2 Assay for human Liver X Receptor (LXR), DR4 submotif (AID 2282929); settings: HepG2 Attagene DR4 cis-reporter, mRNA transcription; AC50: actives raise or lower the signal unless noted; outcome: actives raise or lower the signal unless noted
Procedure, shortened: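 Transiently transfected HepG2 liver cells; cis-regulated reporters; 24 h dosing. RT-PCR plus CE read-out of reporter mRNA. DMSO baseline, bidirectional curve fitting.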

[3] = target: Aryl hydrocarbon receptor (Homo sapiens) (UniProt P35869); experiment: ATG_Ahr_CIS: Attagene CIS-FACTORIAL HepG2 Assay for human Aryl Hydrocarbon Receptor (Ahr) (AID 2282930); settings: HepG2 AhR cis-factorial reporter transcription; actives raise or lower the signal
Aryl hydrocarbon receptor (Homo sapiens), sequence (P35869 whole entry, looked up): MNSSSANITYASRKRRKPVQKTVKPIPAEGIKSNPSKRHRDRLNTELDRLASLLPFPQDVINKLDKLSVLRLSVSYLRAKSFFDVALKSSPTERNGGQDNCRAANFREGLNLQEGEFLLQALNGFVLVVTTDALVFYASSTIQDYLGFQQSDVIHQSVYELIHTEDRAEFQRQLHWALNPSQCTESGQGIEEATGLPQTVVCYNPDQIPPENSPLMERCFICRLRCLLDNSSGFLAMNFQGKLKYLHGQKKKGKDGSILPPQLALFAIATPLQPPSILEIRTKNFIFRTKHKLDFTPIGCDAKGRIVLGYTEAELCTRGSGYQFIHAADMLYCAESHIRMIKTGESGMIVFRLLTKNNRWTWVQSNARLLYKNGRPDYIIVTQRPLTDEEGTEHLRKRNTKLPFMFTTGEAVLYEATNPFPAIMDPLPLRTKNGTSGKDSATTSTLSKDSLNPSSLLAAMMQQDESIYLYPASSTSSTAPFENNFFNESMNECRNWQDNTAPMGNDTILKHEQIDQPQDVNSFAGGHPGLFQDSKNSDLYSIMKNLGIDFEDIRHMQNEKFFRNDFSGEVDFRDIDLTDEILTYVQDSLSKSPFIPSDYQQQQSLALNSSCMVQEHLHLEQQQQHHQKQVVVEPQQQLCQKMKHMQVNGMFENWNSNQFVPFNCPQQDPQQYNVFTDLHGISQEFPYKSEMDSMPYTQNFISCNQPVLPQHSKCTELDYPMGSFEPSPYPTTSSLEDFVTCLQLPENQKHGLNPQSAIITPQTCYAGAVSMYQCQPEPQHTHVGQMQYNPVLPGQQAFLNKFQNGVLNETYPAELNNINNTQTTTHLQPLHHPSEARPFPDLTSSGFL
Procedure, shortened: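 Following 24 h of chemical dosing, transfected HepG2 liver cells with cis-driven reporter units were lysed for RNA; reporter mRNA was quantified via RT-PCR and capillary electrophoresis, and responses fitted bidirectionally from DMSO.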

[4] = ATG_AP_1_CIS: Attagene CIS-FACTORIAL HepG2 Assay for human Activator Protein 1 (AP-1) (AID 2282931); settings: HepG2 Attagene cis-factorial AP-1 reporter mRNA; actives raise or lower the signal
Procedure, shortened: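 We transfected HepG2 cells transiently with a set of cis-regulated reporter transcription units, dosed them for 24 h, and quantified reporter mRNA via RT-PCR and capillary electrophoresis, scoring gain or loss of signal relative to DMSO.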

[5] = ATG_AP_2_CIS: Attagene CIS-FACTORIAL HepG2 Assay for human Activator Protein 2 (AP-2) (AID 2282932); settings: HepG2 AP-2 cis-reporter, Attagene transcription factor profiling; AC50: actives raise or lower the signal unless noted; outcome: actives raise or lower the signal unless noted
Procedure, shortened: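 Cells (HepG2) transfected with promoter-driven reporter constructs, treated 24 h. Total RNA reverse-transcribed, reporter cDNA PCR-amplified, FAM-labelled by primer extension, digested, resolved by capillary electrophoresis. Activity fitted both directions versus DMSO.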

[6] = ATG_BRE_CIS: Attagene CIS-FACTORIAL HepG2 Assay for human Bone Morphogenetic Protein (BMP) Response Element (BRE) (AID 2282933); settings: HepG2 BMP response element reporter, Attagene transcription factor profiling; actives raise or lower the signal
Procedure, shortened: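 Fluorescence-labelled reporter cDNA fragments, separated by capillary electrophoresis, gave the signal for this component of a 52-readout multiplex. HepG2 cells were transfected, exposed to chemicals for 24 h, and compared with DMSO using bidirectional fitting.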

[7] = target: Retinoic acid receptor alpha (Homo sapiens) (UniProt P10276); experiment: ATG_DR5_RAR_CIS: Attagene CIS-FACTORIAL HepG2 Assay for human Retinoic Acid Receptor Alpha (RARE), DR5 submotif (AID 2282934); settings: HepG2 Attagene cis-factorial RARE DR5 reporter, mRNA; actives raise or lower the signal;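 for AC50: reporter responds to endogenous RAR alpha beta and gamma in HepG2 not RARA alone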
Retinoic acid receptor alpha (Homo sapiens), sequence (P10276 whole entry, looked up): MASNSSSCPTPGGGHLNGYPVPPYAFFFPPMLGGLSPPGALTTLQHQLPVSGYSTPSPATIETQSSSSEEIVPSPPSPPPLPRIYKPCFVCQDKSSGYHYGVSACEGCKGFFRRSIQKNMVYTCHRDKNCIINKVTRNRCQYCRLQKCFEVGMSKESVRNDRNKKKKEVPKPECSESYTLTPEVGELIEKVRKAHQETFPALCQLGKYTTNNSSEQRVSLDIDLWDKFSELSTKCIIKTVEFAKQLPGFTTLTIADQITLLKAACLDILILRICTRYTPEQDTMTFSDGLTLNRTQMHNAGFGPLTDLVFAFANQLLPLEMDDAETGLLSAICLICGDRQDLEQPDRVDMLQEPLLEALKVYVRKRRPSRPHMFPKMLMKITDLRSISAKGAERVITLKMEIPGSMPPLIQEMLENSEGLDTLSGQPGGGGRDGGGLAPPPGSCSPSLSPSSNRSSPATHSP
Procedure, shortened: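 Transfected HepG2 reporter cells are exposed to chemicals for 24 h. Then RNA is extracted and the DR5 element reporter transcript is measured by RT-PCR and capillary electrophoresis, with bidirectional curve fitting relative to DMSO.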

[8] = target: Transcription factor E2F1 (Homo sapiens) (UniProt Q01094); experiment: ATG_E2F_CIS: Attagene CIS-FACTORIAL HepG2 Assay for human E2F Transcription Factor 1 (AID 2282935); settings: HepG2 Attagene cis-reporter, E2F reporter RNA transcripts; actives raise or lower the signal
Transcription factor E2F1 (Homo sapiens), sequence (Q01094 whole entry, looked up): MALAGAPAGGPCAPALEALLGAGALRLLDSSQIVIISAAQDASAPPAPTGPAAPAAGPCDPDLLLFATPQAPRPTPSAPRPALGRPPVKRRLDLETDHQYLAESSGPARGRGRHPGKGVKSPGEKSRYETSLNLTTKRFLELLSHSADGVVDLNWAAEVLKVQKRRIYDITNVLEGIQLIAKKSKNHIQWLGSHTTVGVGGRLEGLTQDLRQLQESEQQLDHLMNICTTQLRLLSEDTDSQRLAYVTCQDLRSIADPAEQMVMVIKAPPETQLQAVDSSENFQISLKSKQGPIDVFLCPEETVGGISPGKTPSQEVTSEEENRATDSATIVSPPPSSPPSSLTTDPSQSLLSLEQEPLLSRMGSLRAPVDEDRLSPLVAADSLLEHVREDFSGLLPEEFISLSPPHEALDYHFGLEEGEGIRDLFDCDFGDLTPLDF
Procedure, shortened: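 First, HepG2 cells were transfected with reporter transcription units. Next, they were dosed for 24 h. Then RNA was isolated, converted to cDNA, PCR-amplified, FAM-labeled, HpaI-digested and analyzed by capillary electrophoresis.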

[9] = ATG_E_Box_CIS: Attagene CIS-FACTORIAL HepG2 Assay for human Enhancer Box (E-box) (AID 2282936); settings: HepG2 E-box cis-reporter transcription, actives raise or lower the signal
Procedure, shortened: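 Endogenous transcription factor activity was sensed in human HepG2 liver cells through transfected cis-promoter reporter units. After 24 h of dosing, total RNA was reverse-transcribed and reporter cDNA resolved by capillary electrophoresis.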

[10] = ATG_M_61_CIS: Attagene CIS-FACTORIAL HepG2 Assay for M61 Transcription Factor (Internal Marker) (AID 2282937); settings: HepG2 Attagene CIS-FACTORIAL M61 internal marker reporter; actives raise or lower the signal
Procedure, shortened: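 Multiplexed reporter mRNA assay, HepG2 human hepatoma cells, 24 h treatment. Signal: FAM-labelled, HpaI-digested RT-PCR fragments by CE. Fit: bidirectional, baseline DMSO.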

SMILES	outcome [1]	outcome [2]	outcome [3]	outcome [4]	outcome [5]	outcome [6]	outcome [7]	outcome [8]	outcome [9]	outcome [10]	AC50 [4]	AC50 [2]	AC50 [3]	AC50 [9]	AC50 [6]	AC50 [1]	AC50 [7]	AC50 [5]	AC50 [10]
O=C(F)C(F)(F)C(F)(F)C(F)(F)C(=O)F	inactive	inactive	inactive	inactive	inactive	inactive	inactive	inactive	inactive	inactive	–	–	–	–	–	–	–	–	–
O=C(C=C(O)C(F)(F)F)C(F)(F)F	inactive	inactive	inactive	inactive	inactive	inactive	inactive	inactive	inactive	inactive	–	–	–	–	–	–	–	–	–
Clc1ccc(Nc2nnc(Cc3ccncc3)c3ccccc23)cc1	inactive	inactive	inactive	–	inactive	inactive	inactive	inactive	inactive	inactive	42 µM (active)	–	–	–	–	–	–	–	–
NNC(=O)CCCCC(=O)NN	inactive	inactive	inactive	inactive	inactive	inactive	inactive	inactive	inactive	inactive	–	–	–	–	–	–	–	–	–
CCN(CCC#N)c1ccccc1	inactive	inactive	inactive	inactive	inactive	inactive	inactive	inactive	inactive	inactive	–	–	–	–	–	–	–	–	–
O=S(=O)(O)c1ccc2cc(O)ccc2c1	inactive	inactive	inactive	inactive	inactive	inactive	inactive	inactive	inactive	inactive	–	–	–	–	–	–	–	–	–
FC(F)=C(F)C(F)(F)C(F)(F)C(F)(F)C(F)F	inactive	inactive	inactive	inactive	inactive	inactive	inactive	inactive	inactive	inactive	–	–	–	–	–	–	–	–	–
CN(C)CCOC(c1ccccc1)c1ccccc1	inactive	–	–	inactive	inactive	inactive	inactive	inactive	–	inactive	–	150 µM (active)	64 µM (active)	60.6 µM (active)	–	–	–	–	–
O=C(c1cc(O)c(O)c(O)c1)c1ccc(O)c(O)c1O	inactive	inactive	–	inactive	inactive	–	inactive	inactive	inactive	inactive	–	–	36 µM (active)	–	4.01 µM (active)	–	–	–	–
CCOC=O	inactive	inactive	inactive	inactive	inactive	inactive	inactive	inactive	inactive	inactive	–	–	–	–	–	–	–	–	–
CCCCC(CC)C(=O)OCCOCCOCCOCCOC(=O)C(CC)CCCC (configuration not stated)	inactive	inactive	inactive	inactive	inactive	inactive	inactive	inactive	inactive	inactive	–	–	–	–	–	–	–	–	–
C[C@]12CC[C@@H]3c4ccc(O)cc4CC[C@H]3[C@@H]1CC[C@@H]2OC(=O)CCC1CCCC1	–	–	–	inactive	inactive	–	inactive	inactive	–	inactive	–	14.8 µM (active)	126 µM (active)	73.3 µM (active)	58.2 µM (active)	25.3 µM (active)	–	–	–
COc1cc([N+](=O)[O-])ccc1N	inactive	inactive	inactive	inactive	inactive	inactive	inactive	inactive	inactive	inactive	–	–	–	–	–	–	–	–	–
CCc1cccc(CC)c1N(COC)C(=O)CS(=O)(=O)O	inactive	inactive	inactive	inactive	inactive	inactive	inactive	inactive	inactive	inactive	–	–	–	–	–	–	–	–	–
O=C(O)CN(CCCN(CC(=O)O)CC(=O)O)CC(=O)O	inactive	–	inactive	inactive	inactive	inactive	inactive	inactive	inactive	inactive	–	6.63 µM (active)	–	–	–	–	–	–	–
CC1=CC(=O)c2ccccc2C1=O	inactive	inactive	–	inactive	inactive	inactive	inactive	inactive	–	inactive	–	–	1.4 µM (active)	6.91 µM (active)	–	–	–	–	–

SMILES	outcome [1]	outcome [2]	outcome [3]	outcome [4]	outcome [5]	outcome [6]	outcome [7]	outcome [8]	outcome [9]	outcome [10]	AC50 [4]	AC50 [2]	AC50 [3]	AC50 [9]	AC50 [6]	AC50 [1]	AC50 [7]	AC50 [5]	AC50 [10]
O=C(O)CCC(F)(F)C(F)(F)C(F)(F)C(F)(F)C(F)(F)C(F)(F)F	inactive	–	inactive	inactive	inactive	inactive	–	inactive	inactive	inactive	–	100 µM (active)	–	–	–	–	51 µM (active)	–	–
CC(C)(C)c1ccc(CCC=O)cc1	inactive	inactive	inactive	inactive	inactive	inactive	–	inactive	inactive	inactive	–	–	–	–	–	–	72.3 µM (active)	–	–
Oc1c(Cl)cc(Cl)cc1Sc1cc(Cl)cc(Cl)c1O	inactive	inactive	inactive	inactive	inactive	–	inactive	inactive	inactive	inactive	–	–	–	–	1.9 µM (active)	–	–	–	–
O=C(O)c1cccc(C(=O)O)n1	inactive	inactive	inactive	inactive	inactive	inactive	inactive	inactive	inactive	inactive	–	–	–	–	–	–	–	–	–
NCc1cccc(CN)c1	inactive	inactive	inactive	inactive	inactive	inactive	inactive	inactive	inactive	inactive	–	–	–	–	–	–	–	–	–
FC(F)(F)C1(F)C(F)(F)C(F)(F)C(F)(F)C(F)(C(F)(F)F)C1(F)F (configuration not stated)	inactive	inactive	inactive	inactive	inactive	inactive	inactive	inactive	inactive	inactive	–	–	–	–	–	–	–	–	–
CC[N+](CC)(CC)Cc1ccccc1	inactive	inactive	inactive	inactive	inactive	inactive	inactive	inactive	inactive	inactive	–	–	–	–	–	–	–	–	–
CC(=O)Nc1ccc(S(N)(=O)=O)cc1	inactive	inactive	inactive	inactive	inactive	inactive	inactive	inactive	inactive	inactive	–	–	–	–	–	–	–	–	–
CCN(CC)CC	inactive	inactive	inactive	inactive	inactive	inactive	inactive	inactive	inactive	inactive	–	–	–	–	–	–	–	–	–
C=CC(=O)OCCC(F)(F)C(F)(F)C(F)(F)C(F)(F)C(F)(F)C(F)(F)C(F)(F)C(F)(F)F	inactive	inactive	inactive	–	inactive	inactive	–	inactive	inactive	inactive	–	–	–	–	–	–	15.2 µM (active)	–	–
CCO[Si](CCC1CCC2OC2C1)(OCC)OCC (configuration not stated)	inactive	inactive	inactive	–	inactive	inactive	inactive	inactive	inactive	inactive	–	–	–	–	–	–	–	–	–
CCCCCCCCCCCC	inactive	inactive	inactive	inactive	inactive	inactive	inactive	inactive	inactive	inactive	–	–	–	–	–	–	–	–	–
CCCCc1oc2ccccc2c1C(=O)c1cc(I)c(OCCN(CC)CC)c(I)c1	–	–	–	–	–	inactive	–	inactive	inactive	–	20.2 µM (active)	18.4 µM (active)	55.1 µM (active)	–	–	20 µM (active)	–	130 µM (active)	89.1 µM (active)
Cc1cccc2c1ccc1ccccc12	inactive	inactive	inactive	–	inactive	inactive	inactive	inactive	inactive	–	–	–	–	–	–	–	–	–	–
O=C(CCCN1CCC(O)(c2ccc(Cl)cc2)CC1)c1ccc(F)cc1	–	inactive	inactive	–	inactive	inactive	–	inactive	–	inactive	60.1 µM (active)	–	–	22 µM (active)	–	49.7 µM (active)	–	–	–
O=S(=O)(O)c1ccccc1	inactive	inactive	inactive	–	inactive	inactive	inactive	inactive	inactive	–	–	–	–	–	–	–	–	–	–

Reference: PubChem BioAssay (EPA / NIEHS)
